Bioassay records: PubChem BioAssay, Broad Institute
Many of the other results were omitted from the sample, so hits are more common in it than they were.
Vaccinia stage: blocks a specific stage of Vaccinia orthopoxvirus infection; Vaccinia-infected cells, mCherry/Venus stage reporter fluorescence; stronger effect = lower value; activity change (mCherry), % (concentration not given with the values); actives 0.01% (n = 89,000); in the data active = activity change below about -37%, passing the limit was not always enough; tested in A549 cells
Numbers without * were called inactive.

CO[C@H]1CN(C)C(=O)c2ccc(NC(=O)C3CCOCC3)cc2OC[C@H](C)N(C(=O)c2ccccc2)C[C@@H]1C was read as Vaccinia stage 5.
Screening OC[C@H]1Nc2ccc(-c3ccccc3)cc2[C@H]2[C@@H]1CCN2Cc1ccc(F)cc1 returned Vaccinia stage -50*.
`CCC(=O)Nc1ccc2c(c1)OC[C@H](C)N(C(=O)CN(C)C)C[C@H](C)[C@H](OC)CN(C)C2=O` gave Vaccinia stage -1.
Screening COc1cccc(-c2ccc([C@@H]3[C@H](CO)N(C(=O)C4CC4)C34CN(C(C)=O)C4)cc2)c1 returned Vaccinia stage 6.
For Cc1ccc(S(=O)(=O)NCC[C@H]2CC[C@H](NC(=O)Nc3ccccc3F)[C@@H](CO)O2)cc1 the results were Vaccinia stage -2.
CO[C@H]1CN(C)C(=O)c2cc(NC(=O)C3CCC3)ccc2OC[C@@H](C)N(Cc2nccs2)C[C@H]1C was read as Vaccinia stage -5.
For CN(C)C(=O)c1ccc(-c2cccc(-c3nc(C(=O)NCc4ccccc4)cc4c3[C@@H](CCO)N([S@](=O)C(C)(C)C)C4)c2)cc1 the results were Vaccinia stage -15.
`C[C@H]1CN([C@@H](C)CO)C(=O)c2cc(NS(=O)(=O)c3cccs3)ccc2O[C@@H]1CN(C)S(=O)(=O)c1ccc(Cl)cc1` gave Vaccinia stage -4.
`CC(C)CC#Cc1cnc2c(c1)C(=O)N([C@@H](C)CO)C[C@@H](C)[C@H](CN(C)C(=O)Nc1ccccc1F)O2` gave Vaccinia stage -17.
CO[C@@H]1CN(C)C(=O)c2cc(NC(=O)c3ccno3)ccc2OC[C@H](C)N(S(C)(=O)=O)C[C@@H]1C was read as Vaccinia stage 29.
For CC(=O)Nc1ccc2c(c1)C(=O)N(C)[C@H]1CC[C@H](CC(=O)NCc3ccc(F)cc3)O[C@H]1CO2 the results were Vaccinia stage 7.
Screening CCCN1C[C@H](C)[C@@H](OC)CN(C)C(=O)c2ccc(NC(=O)c3cccc(F)c3)cc2OC[C@H]1C returned Vaccinia stage -12.
Screening O=C(Nc1ccc(C(F)(F)F)cc1)Nc1ccc2c(c1)[C@H]1C[C@@H](CC(=O)N3CCc4ccccc4C3)O[C@H](CO)[C@H]1O2 returned Vaccinia stage -32.
CC(C)(O)c1cn([C@@H]2C[C@@H]3O[C@@H](CO)CC[C@@H]3O[C@@H]2CCc2ccc(-c3ccncc3)cc2)nn1 was read as Vaccinia stage 14.
O=C(C[C@H]1CC[C@H]2[C@@H](COC[C@H](O)CN2C(=O)c2cccnc2)O1)NCc1ccc(-c2ccccc2)cc1 was read as Vaccinia stage -6.
`CC(C)NC(=O)Nc1ccc2c(c1)C(=O)N([C@H](C)CO)C[C@@H](C)[C@@H](CN(C)Cc1ccccc1)OCCCC[C@H](C)O2` gave Vaccinia stage -7.
For COCC(=O)N1C[C@@H](C)[C@@H](OC)CN(C)C(=O)c2cc(NC(=O)c3cnccn3)ccc2OC[C@H]1C the results were Vaccinia stage 4.
Screening C[C@H](CO)N1C[C@H](C)[C@@H](CN(C)Cc2ccccc2)Oc2ccc(NC(=O)Cc3cn(C)c4ccccc34)cc2C1=O returned Vaccinia stage -4.
`Cc1noc(C)c1S(=O)(=O)Nc1ccc2c(c1)C(=O)N([C@H](C)CO)C[C@@H](C)[C@@H](CN(C)C(=O)NC1CCCCC1)OCCCC[C@@H](C)O2` gave Vaccinia stage -23.
